Where “and” joins values, the source holds several entries; their conditions need not be identical. Equal values may be shown once. Inconclusive results are not listed. Entries that show only a call come without a potency. Some compounds were tested as several samples or in several runs, with calls that do not always agree. Calls of active or inactive are those of the source. Unless noted, calls come from the whole dose curve; as a rule, active = well fitted curve in the direction sought with a large enough effect in the repeat runs; inconclusive = weak or mixed curves; inactive = no such curve, though single readings can be large; an effect the other way counts as inactive or inconclusive.
What was measured:
[1] = qHTS assay to identify small molecule antagonists of the thyroid receptor (TR) signaling pathway - cell viability counter screen (AID 743064); note: nearly all actives have a fitted effect of over 50% in size; note: potency is the fitted concentration of half-maximal effect
Procedure, shortened: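 Plate GH3.TRE-Luc cells; incubate 4 h at 37 °C; add compound, then T3 to 1 nM final; incubate 23.5 h; add CellTiter-Fluor; incubate 30 min at 37 °C, 5% CO2; read fluorescence.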

[2] = qHTS assay to identify small molecule antagonists of the thyroid receptor (TR) signaling pathway (AID 743065); note: nearly all actives have a fitted effect of over 55% in size; note: potency is the fitted concentration of half-maximal effect
Procedure, shortened: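 Antagonism measured as loss of luciferase signal in GH3 cells stably carrying a TRE-luciferase reporter, co-treated with compound and T3 (1 nM final) for 23.5 h at 37 C. Viability was read in the same well by CellTiter-Fluor.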

[3] = test system: thyroid hormone receptor (rat, GH3 cells); assay: qHTS assay to identify small molecule agonists of the thyroid receptor (TR) signaling pathway (AID 743066; calls by dose curve; note: potency is the fitted concentration of half-maximal effect)
[4] = qHTS assay to identify small molecule antagonists of the estrogen receptor alpha (ER-alpha) signaling pathway - cell viability counter screen (AID 743074; calls by dose curve;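 note: HEK293 cells carrying ER-alpha-UAS-bla reporter stimulated with 17beta-estradiol; nearly all actives have a fitted effect of over 45% in size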; note: potency is the fitted concentration of half-maximal effect)
[5] = qHTS assay to identify small molecule antagonists of the estrogen receptor alpha (ER-alpha) signaling pathway using the BG1 cell line - cell viability counter screen (AID 743081);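 note: compound given together with 17beta-estradiol as the ER stimulus; nearly all actives have a fitted effect of over 45% in size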; note: potency is the fitted concentration of half-maximal effect
[6] = qHTS assay to identify aromatase inhibitors - cell viability counter screen (AID 743084);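 note: cells stimulated with testosterone during compound exposure; nearly all actives have a fitted effect of over 55% in size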; note: potency is the fitted concentration of half-maximal effect
[7] = molecular target: Aryl hydrocarbon receptor (Homo sapiens) (UniProt P35869); assay: qHTS assay to identify small molecule that activate the aryl hydrocarbon receptor (AhR) signaling pathway (AID 743085); note: nearly all actives have a fitted effect of over 15% in size; note: potency is the fitted concentration of half-maximal effect;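 for activation: HG2L7.5c1 human HepG2 liver cells with stably integrated DRE-driven firefly reporter; series mostly up to about 70 µM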
Aryl hydrocarbon receptor (Homo sapiens), sequence (P35869 whole entry, looked up): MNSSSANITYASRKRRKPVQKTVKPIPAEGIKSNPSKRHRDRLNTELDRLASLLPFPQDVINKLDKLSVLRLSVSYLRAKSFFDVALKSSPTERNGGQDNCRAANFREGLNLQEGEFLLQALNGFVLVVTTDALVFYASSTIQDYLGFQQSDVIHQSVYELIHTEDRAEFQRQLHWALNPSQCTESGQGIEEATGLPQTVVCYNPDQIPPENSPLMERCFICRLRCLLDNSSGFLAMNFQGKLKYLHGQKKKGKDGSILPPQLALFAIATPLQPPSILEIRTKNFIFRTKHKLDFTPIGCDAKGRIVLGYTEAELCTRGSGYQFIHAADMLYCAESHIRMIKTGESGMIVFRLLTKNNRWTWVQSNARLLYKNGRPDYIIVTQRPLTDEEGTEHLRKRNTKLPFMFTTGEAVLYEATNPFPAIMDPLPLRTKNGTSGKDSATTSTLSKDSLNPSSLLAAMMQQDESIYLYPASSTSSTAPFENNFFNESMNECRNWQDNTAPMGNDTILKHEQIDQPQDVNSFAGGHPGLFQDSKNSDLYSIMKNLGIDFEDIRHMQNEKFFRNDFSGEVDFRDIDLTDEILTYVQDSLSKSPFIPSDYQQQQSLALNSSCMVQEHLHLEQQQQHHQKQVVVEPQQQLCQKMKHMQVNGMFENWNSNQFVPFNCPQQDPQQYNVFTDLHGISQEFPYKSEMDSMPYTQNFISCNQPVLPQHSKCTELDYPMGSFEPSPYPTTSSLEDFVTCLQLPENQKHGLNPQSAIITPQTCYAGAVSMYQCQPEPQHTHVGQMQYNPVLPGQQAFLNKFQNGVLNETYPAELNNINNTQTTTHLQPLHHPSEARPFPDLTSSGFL
Procedure, shortened: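 Steps: seed HepG2-AhR-luc cells; allow 5 h at 37C; pin-transfer test compound or vehicle; incubate 24 h at 37C; add viability dye (30 min, 37C) and read fluorescence; add luciferase substrate (30 min, RT) and read luminescence.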

[8] = qHTS assay to identify small molecule that activate the aryl hydrocarbon receptor (AhR) signaling pathway - cell viability counter screen (AID 743086); note: nearly all actives have a fitted effect of over 45% in size; note: potency is the fitted concentration of half-maximal effect
Procedure, shortened: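 Cytotoxicity counter screen: CellTiter-Fluor signal (30 min, 37 C) in 4000 HepG2 cells/well carrying the DRE-luciferase reporter, following 24 h compound exposure at 37 C.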

[9] = qHTS assay to identify small molecule antagonists of the peroxisome proliferator-activated receptor gamma (PPARg) signaling pathway - cell viability counter screen (AID 743194); note: nearly all actives have a fitted effect of over 55% in size; note: potency is the fitted concentration of half-maximal effect
Procedure, shortened: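 Viability was measured as CellTiter-Glo luminescence in GeneBLAzer PPARg UAS-bla HEK293H cells. These cells had been exposed 17 h at 37 C to compounds together with rosiglitazone at 50 nM final, with the beta-lactamase readout taken in the same wells.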

[10] = qHTS assay for small molecule agonists of the antioxidant response element (ARE) signaling pathway (AID 743202; active = well fitted activation curve with a large enough effect in the signal ratio in the repeat runs, not every such curve was filed as active; the % refers to the signal ratio; note: potency is the fitted concentration of half-maximal effect)
Procedure, shortened: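 Quantitative high-throughput format in HepG2 cells bearing an integrated ARE-beta-lactamase reporter. Compound exposure lasted 16 h at 37 C, and fluorescence was read 2 h after adding LiveBLAzer B/G substrate at room temperature.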

[11] = qHTS assay for small molecule agonists of the antioxidant response element (ARE) signaling pathway - cell viability counter screen (AID 743203; calls by dose curve; note: nearly all actives have a fitted effect of over 55% in size; note: potency is the fitted concentration of half-maximal effect)
Procedure, shortened: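 Seeded at 2,000 cells/well, ARE-bla HepG2 cells were incubated 5 hrs before compound addition. After 16 hrs of treatment at 37C with 5% CO2, CellTiter-Glo reagent was added and luminescence read 30 min later.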

Aromatase (Homo sapiens) = Aromatase (Homo sapiens) (UniProt P11511); assay: qHTS assay to identify aromatase inhibitors (AID 743083); note: nearly all actives have a fitted effect of over 55% in size; note: potency is the fitted concentration of half-maximal effect
Aromatase (Homo sapiens), sequence (P11511 whole entry, looked up): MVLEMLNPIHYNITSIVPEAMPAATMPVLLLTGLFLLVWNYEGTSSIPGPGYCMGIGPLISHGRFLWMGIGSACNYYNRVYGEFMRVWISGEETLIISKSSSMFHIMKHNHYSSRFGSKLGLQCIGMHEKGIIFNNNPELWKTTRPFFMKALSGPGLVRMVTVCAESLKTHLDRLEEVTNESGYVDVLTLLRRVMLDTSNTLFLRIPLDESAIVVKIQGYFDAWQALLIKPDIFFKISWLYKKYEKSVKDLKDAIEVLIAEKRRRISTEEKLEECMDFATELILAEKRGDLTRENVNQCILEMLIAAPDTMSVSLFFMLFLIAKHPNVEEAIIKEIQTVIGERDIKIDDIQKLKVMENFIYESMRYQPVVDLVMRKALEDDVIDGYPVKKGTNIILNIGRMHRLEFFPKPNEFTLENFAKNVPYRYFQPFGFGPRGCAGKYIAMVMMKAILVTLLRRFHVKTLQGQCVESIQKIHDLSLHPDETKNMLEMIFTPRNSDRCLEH

[12] = molecular target: Peroxisome proliferator-activated receptor gamma (Homo sapiens) (UniProt P37231); assay: qHTS assay to identify small molecule agonists of the peroxisome proliferator-activated receptor gamma (PPARg) signaling pathway (AID 743094; active = well fitted activation curve with a large enough effect in the signal ratio in the repeat runs, not every such curve was filed as active; the % refers to the signal ratio; note: potency is the fitted concentration of half-maximal effect)
Peroxisome proliferator-activated receptor gamma (Homo sapiens), sequence (P37231 whole entry, looked up): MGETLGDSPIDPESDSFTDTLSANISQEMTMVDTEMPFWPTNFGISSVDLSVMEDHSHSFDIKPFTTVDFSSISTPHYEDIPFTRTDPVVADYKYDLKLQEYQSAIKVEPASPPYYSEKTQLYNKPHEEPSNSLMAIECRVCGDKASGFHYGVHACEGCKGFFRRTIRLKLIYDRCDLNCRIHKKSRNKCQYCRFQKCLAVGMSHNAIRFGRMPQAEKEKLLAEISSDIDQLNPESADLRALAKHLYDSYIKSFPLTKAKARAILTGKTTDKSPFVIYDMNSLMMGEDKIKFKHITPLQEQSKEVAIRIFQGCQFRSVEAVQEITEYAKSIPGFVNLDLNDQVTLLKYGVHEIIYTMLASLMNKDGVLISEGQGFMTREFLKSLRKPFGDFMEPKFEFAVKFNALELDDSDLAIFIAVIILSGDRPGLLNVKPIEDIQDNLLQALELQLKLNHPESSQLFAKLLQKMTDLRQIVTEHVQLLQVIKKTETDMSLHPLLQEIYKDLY
Procedure, shortened: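 Quantitative HTS agonist mode: stable HEK293H line with UAS-beta-lactamase reporter under PPARg control, 17 h compound exposure at 37C, fluorescence after 1 h FRET substrate loading at room temperature.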

[13] = qHTS assay for small molecule activators of the heat shock response signaling pathway - cell viability counter screen (AID 743209); note: nearly all actives have a fitted effect of over 50% in size; note: potency is the fitted concentration of half-maximal effect
Procedure, shortened: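 First, HSE-bla HeLa cells were seeded at 1500 cells/well and kept overnight at 37 C. Next, compounds were pinned in and incubated 5 h. After the FRET substrate step, CellTiter-Glo was added and luminescence read 30 min later.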

[14] = molecular target: Peroxisome proliferator-activated receptor gamma (Homo sapiens) (UniProt P37231); assay: qHTS assay to identify small molecule antagonists of the peroxisome proliferator-activated receptor gamma (PPARg) signaling pathway (AID 743191; calls by dose curve; note: series mostly up to about 63 µM; nearly all actives have a fitted effect of over 30% in size)
Procedure, shortened: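 Beta-lactamase reporter under UAS control in HEK293H PPARg-bla cells; compound treatment 17 h at 37C. Read-out: fluorescence intensity after 1 h room-temperature incubation with LiveBLAzer B/G FRET substrate.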

[15] = molecular target: Estrogen receptor (Homo sapiens) (UniProt P03372); assay: qHTS assay to identify small molecule antagonists of the estrogen receptor alpha (ER-alpha) signaling pathway (AID 743069; active = well fitted curve in the direction sought with a large enough effect in the signal ratio in the repeat runs, not every such curve was filed as active; the % refers to the signal ratio)
Estrogen receptor (Homo sapiens), sequence (P03372 whole entry, looked up): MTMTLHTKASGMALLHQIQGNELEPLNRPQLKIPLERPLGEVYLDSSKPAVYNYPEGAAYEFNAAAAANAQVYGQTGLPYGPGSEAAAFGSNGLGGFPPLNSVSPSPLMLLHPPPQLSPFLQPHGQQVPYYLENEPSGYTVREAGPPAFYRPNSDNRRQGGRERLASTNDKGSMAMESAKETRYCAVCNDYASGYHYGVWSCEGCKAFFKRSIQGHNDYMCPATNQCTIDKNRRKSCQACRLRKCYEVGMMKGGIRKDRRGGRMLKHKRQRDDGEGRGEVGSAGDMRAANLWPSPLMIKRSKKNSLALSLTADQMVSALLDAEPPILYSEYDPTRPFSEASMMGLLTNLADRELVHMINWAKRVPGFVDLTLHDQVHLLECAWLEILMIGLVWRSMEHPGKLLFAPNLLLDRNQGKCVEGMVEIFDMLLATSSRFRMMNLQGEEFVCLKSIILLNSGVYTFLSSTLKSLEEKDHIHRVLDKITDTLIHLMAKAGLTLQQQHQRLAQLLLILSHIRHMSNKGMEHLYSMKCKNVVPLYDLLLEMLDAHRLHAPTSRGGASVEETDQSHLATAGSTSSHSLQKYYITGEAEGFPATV
Procedure, shortened: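 ER-alpha-UAS-bla GripTite HEK293 line; 2% charcoal-stripped FBS overnight; plated, 4 hr 37C/5% CO2; cpd in DMSO + 17beta-estradiol, 18 hr 37C; LiveBLAzer B/G FRET substrate 2 hr RT; fluorescence intensity.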

[16] = molecular target: Estrogen receptor (Homo sapiens) (UniProt P03372); assay: qHTS assay to identify small molecule agonists of the estrogen receptor alpha (ER-alpha) signaling pathway (AID 743075; calls by dose curve;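 note: HEK293 GripTite cells with ER-alpha and UAS-driven beta-lactamase reporter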)
[17] = molecular target: Estrogen receptor (Homo sapiens) (UniProt P03372); assay: qHTS assay to identify small molecule agonists of the estrogen receptor alpha (ER-alpha) signaling pathway using the BG1 cell line (AID 743079); note: nearly all actives have a fitted effect of over 20% in size
[18] = qHTS assay to identify small molecule antagonists of the estrogen receptor alpha (ER-alpha) signaling pathway using the BG1 cell line (AID 743080; calls by dose curve;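 note: BG1 cells stimulated with 17beta-estradiol alongside compound; nearly all actives have a fitted effect of over 25% in size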; note: potency is the fitted concentration of half-maximal effect)
Procedure, shortened: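 BG1Luc4E2, endogenous ER-alpha, 4xERE-luc; 5 d charcoal-stripped FBS, phenol red free; 24 h plating; cpd + 17beta-estradiol 21.5 h, 37 C/5% CO2; CellTiter-Fluor viability 30 min, then ONE-Glo luciferase 30 min RT.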

Row | SMILES | Potency [1] | Potency [2] | Potency [3] | Potency [4] | Potency [5] | Potency [6] | Potency [7] | Potency [8] | Potency [9] | Potency [10] | Potency [11] | Potency (Aromatase (Homo sapiens)) | Potency [12] | Potency [13] | Potency [14] | Potency [15] | Potency [16] | Potency [17] | Potency [18]
1 | c1ccc2cc3c4ccccc4c4ccccc4c3cc2c1 | inactive | inactive | inactive | inactive | inactive | inactive | 0.0973 µM (active) | inactive | inactive | 1.94 µM (active) | inactive | – | – | – | – | – | – | – | –
2 | CNCC(=O)N[C@@H](CCCN=C(N)N)C(=O)N[C@H](C(=O)N[C@@H](Cc1ccc(O)cc1)C(=O)N[C@H](C(=O)N[C@@H](Cc1cnc[nH]1)C(=O)N1CCC[C@H]1C(=O)N[C@@H](C)C(=O)O)C(C)C)C(C)C | inactive | inactive | inactive | inactive | inactive | inactive | inactive | inactive | – | – | – | inactive | inactive | – | – | – | – | – | –
3 | COc1cc([C@@H]2c3cc4c(cc3[C@@H](O[C@@H]3O[C@@H]5CO[C@@H](C)O[C@H]5[C@H](O)[C@H]3O)[C@H]3COC(=O)[C@H]23)OCO4)cc(OC)c1O | 4.28 µM (active) | 9.44 µM (active) and 3.4 µM (active) | inactive | inactive | inactive | inactive | inactive | inactive | inactive | – | – | inactive | – | – | – | – | – | – | –
4 | CCC(NC(C)C)C(O)c1ccc(O)c(O)c1 (centres undefined) | inactive | inactive | inactive | inactive | inactive | inactive | inactive | inactive | – | – | – | inactive | – | – | – | – | – | – | –
5 | CCCCCN=C(N)N/N=C/c1c[nH]c2ccc(OC)cc12 | inactive | inactive | inactive | inactive | inactive | inactive | – | inactive | 13.3 µM (active) | – | 10.6 µM (active) | inactive | inactive | 29.8 µM (active) | – | – | – | – | –
6 | Cc1ccc(Cl)c(N)c1Cl | inactive | inactive | inactive | inactive | inactive | inactive | inactive | inactive | inactive | – | inactive | inactive | inactive | inactive | inactive | – | – | – | –
7 | CN(C)CCc1c[nH]c2ccc(Cn3cncn3)cc12 | inactive | inactive | inactive | inactive | inactive | inactive | – | inactive | – | – | – | inactive | inactive | – | – | – | – | – | –
8 | CC1CCCCN1CCCOC(=O)c1ccccc1 (centres undefined) | inactive | inactive | inactive | inactive | inactive | inactive | inactive | inactive | – | – | – | inactive | – | – | – | – | – | – | –
9 | CSCC[C@H](NC(=O)[C@H](Cc1ccc(OS(=O)(=O)O)cc1)NC(=O)[C@@H](N)CC(=O)O)C(=O)NCC(=O)N[C@@H](Cc1c[nH]c2ccccc12)C(=O)N[C@@H](CCSC)C(=O)N[C@@H](CC(=O)O)C(=O)N[C@@H](Cc1ccccc1)C(N)=O | inactive | inactive | inactive and 11.9 µM (active) | inactive | inactive | inactive | inactive | inactive | – | – | – | inactive | inactive | – | – | – | – | – | –
10 | CC1(C)S[C@@H]2[C@H](NC(=O)[C@H](N)c3ccc(O)cc3)C(=O)N2[C@H]1C(=O)O | inactive | inactive | inactive | inactive | inactive | inactive | inactive | inactive | – | – | – | inactive | – | – | – | – | – | – | –
11 | CC(=O)Oc1cc(C(F)(F)F)ccc1C(=O)O | inactive | inactive | inactive | inactive | inactive | inactive | inactive | inactive | – | – | – | inactive | inactive | – | – | – | – | – | –
12 | C[C@]12O[C@H](C[C@]1(O)CO)n1c3ccccc3c3c4c(c5c6ccccc6n2c5c31)CNC4=O | 0.188 µM (active) | 0.188 µM (active) | – | 21.3 µM (active) | 21.1 µM (active) | 23.7 µM (active) | 0.531 µM (active) | 18.8 µM (active) | – | – | – | 2.11 µM (active) | – | – | – | – | – | – | –
13 | CC(C)(C)c1ccc2c(S(=O)(=O)O)c(C(C)(C)C)ccc2c1 | inactive | – | inactive | inactive | inactive | inactive | inactive | inactive | – | – | – | inactive | 9.52 µM (active) | – | – | inactive | inactive | inactive | inactive
14 | CCN1\C(=C/C=C/C=C/c2sc3ccccc3[n+]2CC)Sc2ccccc21 | 5.96 µM (active) and 7.5 µM (active) | 2.37 µM (active) and 4.22 µM (active) | – | 67.4 nM (active) and 1.69 µM (active) | 11.9 µM (active) | 11.9 µM (active) | – | 11.9 µM (active) and 23.7 µM (active) | – | – | – | 5.96 µM (active) and 10.6 µM (active) | inactive | – | – | – | inactive | – | 1.88 µM (active)
15 | CN(C[C@@H](CC[N+]12CCC(C3CCCCC3)(CC1)CC2)c1ccc(Cl)c(Cl)c1)C(=O)c1cc(C(F)(F)F)cc(C(F)(F)F)c1 | 21.7 µM (active) | 27.3 µM (active) | – | 49 µM (active) | – | 61.1 µM (active) | inactive | 54.5 µM (active) | 54.9 µM (active) | – | 30.6 µM (active) | 61.1 µM (active) | – | 24.5 µM (active) | – | – | – | – | –
16 | CO[C@H]1C[C@@H]2CC[C@@H](C)[C@@](O)(O2)C(=O)C(=O)N2CCCC[C@H]2C(=O)O[C@H]([C@H](C)C[C@@H]2CC[C@@H](O)[C@H](OC)C2)CC(=O)[C@H](C)C=C(C)[C@@H](O)[C@@H](OC)C(=O)[C@H](C)C[C@H](C)/C=C/C=CC=C1C | 15 µM (active) and 9.44 µM (active) | 15 µM (active) | – | 23.9 µM (active) | 23.7 µM (active) and 3.76 µM (active) | 23.7 µM (active) and 26.6 µM (active) | inactive | 13.3 µM (active) and 26.6 µM (active) | – | – | – | 2.11 µM (active) | – | – | – | – | inactive | – | 3.8 nM (active) and 7.5 nM (active)

Reference: PubChem BioAssay (Tox21)
